Screening data as filed in PubChem.
This is a sample that favours compounds with a hit; in the whole collection about 9.5% have one here.
RE007 growth inh: less growth of the S. pombe RE007 Vpr strain; Potency, µM (doses to about 92.2 µM), inactives show top-dose activity change, negative = less growth, usual class: inhibitors; AID 651644; 0.21% of 360,000 active; S. pombe RE007 Vpr strain, BacTiter-Glo ATP luminescence, 24 h; active = well fitted falling curve with a large enough effect; inconclusive = small, poorly fitted or top-dose-only effect; inactive = no such curve, though single readings can be large or run the other way; also: % is scaled to controls: 0 for no effect and ±100 for the full control effect; nearly all actives have a fitted effect of over 50% in size
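Fission yeast strain RE007, carrying one chromosomally integrated HIV-1 vpr copy, was seeded at OD 0.01 in PMG+AL medium with 23 nL pinned compound. After 24 h at 30 °C and 99% humidity, viability was read by BacTiter-Glo luminescence.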
SARS PLpro yeast: blocks SARS-CoV papain-like protease in a yeast assay. S. cerevisiae expressing SARS-CoV PLpro, growth rescue. Potency, µM (highest dose often 32.9 µM), inactives show at the top dose activity, positive = growth rescue, hits mostly activators. 0.19% of 330,000 active. AID 485353; also: 0% is about no effect; nearly all actives have a fitted effect of over 55% in size
NS1 function inh: blocks influenza NS1 protein function; Potency, µM (top dose mostly 46.1 µM), without a hit: at the top dose activity, positive = more growth; 0.4% of 270,000 active; AID 2326; also: actives are rising curves; nearly all actives have a fitted effect of over 50% in size
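OD600 was taken as the measure of yeast growth restored by compound in an NS1-expressing S. cerevisiae strain. Cells had been washed out of glucose medium and diluted 1:100 into galactose -URA medium, pH 6.0.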
Pf growth 48h: P. falciparum growth inhibition at 48 hours (one generation) | P. falciparum luciferase growth in erythrocytes, 48 h | Potency, µM (top dose mostly 28.7 µM), for the others: at the top dose activity change, negative = inhibition, actives largely listed as inhibitors | 5.9% of 310,000 active; active = well fitted inhibition curve with a large enough effect; inconclusive = small, poorly fitted or top-dose-only effect, or another doubt; inactive = no such curve, though single readings can be large or run the other way; also: % is scaled to controls: 0 for no effect and ±100 for the full control effect
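Cell-based growth assay: transgenic P. falciparum expressing firefly luciferase, cultured in red cells within RPMI 1640 containing 0.5% w/v Albumax, 24 mM bicarbonate and gentamycin. A drop in luciferase activity indicates inhibition.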
Pf growth 96h: P. falciparum growth inhibition at 96 hour, primary screen for plastid delayed-death inhibitors. Potency, µM (highest dose often 28.7 µM), for inactives: at the top dose activity change, negative = inhibition, usual class: inhibitors. 6.9% of 320,000 active. AID 504834. P. falciparum luciferase reporter growth, 96 h; active = well fitted inhibition curve with a large enough effect; inconclusive = small, poorly fitted or top-dose-only effect, or another doubt; inactive = no such curve, though single readings can be large or run the other way; also: % is scaled to controls: 0 for no effect and ±100 for the full control effect
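96 h incubation, 37 C, 5% CO2, of luciferase-reporter P. falciparum-infected RBCs (2% hematocrit, 0.05% parasitemia final) with test compounds; endpoint luminescence.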
* marks the source's active call; other numbers are inactive results; ! = not confirmed by another sample; [ ] = remark or other dose. Unless noted, calls follow the shape of the full dose curve. Potency is read from the fitted curve at half-maximal effect.

Screening C[C@@]12C(=O)Nc3ccc(Cl)cc3C(=O)N1[C@H]1c3cc(Cl)ccc3OC[C@@H]1[C@@H]2c1ccccc1 returned RE007 growth inh 24% and SARS PLpro yeast 5%.
For c1ccc2c(c1)COc1c3ncccc3nn1-2 the results were RE007 growth inh -9%.
Screening COc1ccc(Cl)cc1-c1n[nH]c(=S)n1Cc1ccccc1 returned RE007 growth inh -9%, SARS PLpro yeast 0%, NS1 function inh inconclusive, Pf growth 48h -1% and Pf growth 96h inconclusive.
`CC(=O)Nc1cccc(NS(=O)(=O)c2cc3c4c(c2)CCN4C(=O)CC3)c1` gave RE007 growth inh 7%, SARS PLpro yeast -5%, Pf growth 48h 8% and Pf growth 96h 17%.
COc1ccc(NC(=O)N2CCCC2C(=O)Nc2ccccc2F)cc1 (configuration not stated) was read as RE007 growth inh -5%, SARS PLpro yeast 2%, NS1 function inh -3%, Pf growth 48h 17% and Pf growth 96h 2.6µM*.
Screening Cc1ccc(C2CC2C(=O)NNC(=S)Nc2cccc(Cl)c2)cc1 (configuration not stated) returned RE007 growth inh 9%, SARS PLpro yeast 14µM*, NS1 function inh -26%, Pf growth 48h 7% and Pf growth 96h inconclusive.
Screening C=CCN1CCc2nc(N)sc2CC1 returned RE007 growth inh -22%[18.4 µM], SARS PLpro yeast 4%, NS1 function inh 1%, Pf growth 48h -13% and Pf growth 96h 6.7µM*!.
Screening Cc1ccccc1CC1(CO)CCCN(C(=O)CCC(=O)c2ccccc2)C1 (configuration not stated) returned RE007 growth inh 2%, SARS PLpro yeast 5%, NS1 function inh -6%, Pf growth 48h 11% and Pf growth 96h 1%.
CCc1c(C)c2ccc(OCC(=O)NCC3CCC(C(=O)O)CC3)c(C)c2oc1=O (configuration not stated) was read as RE007 growth inh 2%, SARS PLpro yeast -5%, NS1 function inh -13%, Pf growth 48h 13% and Pf growth 96h inconclusive.
`COCCOC(=O)C1=C(C)N(Cc2ccccc2)C(=O)NC1c1cccc(OC)c1OC` (configuration not stated) gave RE007 growth inh -19%, SARS PLpro yeast 3%, NS1 function inh -17%, Pf growth 48h inconclusive and Pf growth 96h 1µM*.
`CCN(C(=O)Cc1cccs1)c1nnc(-c2cc(OC)c(OC)c(OC)c2)s1` gave RE007 growth inh -17%, SARS PLpro yeast 0%, NS1 function inh -39%, Pf growth 48h 5.2µM* and Pf growth 96h -17%.
CC(SC1=NCCN1S(=O)(=O)c1ccc(F)cc1)c1ccccc1 (configuration not stated) was read as RE007 growth inh 5%, SARS PLpro yeast 0%, NS1 function inh -28%, Pf growth 48h inconclusive and Pf growth 96h 12µM*.
Screening CC(C)CCNC(=O)C(c1ccc(O)cc1)N(C(=O)C1COc2ccccc2O1)c1cccc(O)c1 (configuration not stated) returned RE007 growth inh 0%, SARS PLpro yeast 1%, NS1 function inh -5%, Pf growth 48h 12µM* and Pf growth 96h inconclusive.
For COc1ccc(NC(=O)CS(=O)(=O)c2cn(CC(=O)N3CCOCC3)c3ccccc23)cc1OC the results were RE007 growth inh -16%, SARS PLpro yeast 1%, NS1 function inh -1%, Pf growth 48h -23% and Pf growth 96h 7.4µM*.
For COc1ccc(OC)c(C(=O)C(=O)c2cc(OC)ccc2OC)c1 the results were RE007 growth inh 2%.
`O=C(CSCc1ccccc1Cl)N/N=C/c1ccco1` gave RE007 growth inh 14%, SARS PLpro yeast -2%, NS1 function inh -6%, Pf growth 48h 16% and Pf growth 96h 13µM*.
Screening CC1CCCN(C(=O)COC(=O)C2=COCCO2)C1 (configuration not stated) returned RE007 growth inh 1% and SARS PLpro yeast 0%.
For CCc1ccc(CNC(=O)C2CCCN(c3nn4c(=O)cc(C)nc4s3)C2)cc1 (configuration not stated) the results were RE007 growth inh -12%, SARS PLpro yeast 1%, NS1 function inh -10%, Pf growth 48h inconclusive and Pf growth 96h inconclusive.
`Cc1nnc2n1CCCCC2` gave RE007 growth inh 8%, SARS PLpro yeast 2%, NS1 function inh 5%, Pf growth 48h 11% and Pf growth 96h 23%.
`c1ccc(N2CCN(c3ncnc4scc(-c5cccs5)c34)CC2)cc1` gave RE007 growth inh 5%, SARS PLpro yeast 7%, NS1 function inh 8%, Pf growth 48h inconclusive and Pf growth 96h -27%.
For COc1ccc(S(=O)(=O)N2CCC(C(=O)NCC(=O)Nc3c(C)cccc3C)CC2)cc1OC the results were RE007 growth inh 1%.
For COCc1cc(C)nc(N/N=C/c2ccc(Cl)c(Cl)c2)c1C#N the results were RE007 growth inh -1%, SARS PLpro yeast 16%, NS1 function inh -5%, Pf growth 48h 1% and Pf growth 96h 40%.
For Cc1ccsc1C(=O)N1CCCC(N(C)Cc2ccccc2)C1 (configuration not stated) the results were RE007 growth inh -15%, SARS PLpro yeast 0%, NS1 function inh 16%, Pf growth 48h 26% and Pf growth 96h -67%.
For C/C=C\C(=O)Nc1cccc(C2=NOC3(C2)C[C@H](C(N)=O)N(C(=O)Cc2ccc([N+](=O)[O-])cc2)C3)c1 (some centres not stated) the results were RE007 growth inh -1%, SARS PLpro yeast 1%, NS1 function inh -4%, Pf growth 48h inconclusive and Pf growth 96h 12µM*.
`O=C(CN1CCCCCCC1)Nc1cccc(Cl)c1Cl` gave RE007 growth inh -11%, SARS PLpro yeast -2%, NS1 function inh 3%, Pf growth 48h 53% and Pf growth 96h -27%.
For COc1ccc(-c2cc([C@H]3[C@@H]4C=CCC[C@@]4(C)C(=O)N3Cc3ccccc3)ccc2F)cc1 the results were RE007 growth inh 3%, SARS PLpro yeast -7%, NS1 function inh 8%, Pf growth 48h inconclusive and Pf growth 96h inconclusive.
`O=C1NCCc2c1[nH]c1ccccc21` gave RE007 growth inh 10%, SARS PLpro yeast -1%, NS1 function inh 2%, Pf growth 48h -5% and Pf growth 96h 76%.
COc1cc(C(=O)OCC(=O)NCc2ccc(F)cc2)cc(NC(=O)c2cccs2)c1OC was read as RE007 growth inh 2%, SARS PLpro yeast 1%, NS1 function inh -6%, Pf growth 48h inconclusive and Pf growth 96h 3%.
Screening COc1ccc(C)cc1NC(=O)c1cc(S(=O)(=O)N2CCCCC2)ccc1N1CCOCC1 returned RE007 growth inh -21%, SARS PLpro yeast -5%, Pf growth 48h 12µM* and Pf growth 96h inconclusive.
For CCC(=O)N(C)C[C@@H]1Oc2ncc(Br)cc2C(=O)N([C@@H](C)CO)C[C@H]1C the results were RE007 growth inh -25%.
